The list is not random: actives were taken first. Their share in the collection is about 7.6%.
MCF10A rereplic – inducers of DNA re-replication in MCF 10A breast cells; Potency, µM (top dose mostly 46.1 µM), hits mostly activators; MCF 10A DNA re-replication, Hoechst nuclear intensity, 48 h; 350,000 compounds, 2.9% hits; further: nearly all actives have a fitted effect of over 50% in size
KCNH2 3.1 inh – KCNH2 3.1 (human) potassium channel inhibition | activity change, % (tested at about 1.8 µM) | U2OS KCNH2 3.1, thallium flux FluxOr; active compounds read low | 340,000 compounds, 0.95% hits;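 active means maximum activity change below -70%; inconclusive means maximum activity change from -70% to -50%; inactive means maximum activity change above -50%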;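 further: thallium influx rate constant from kinetic fluorescence after stimulation buffer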
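U2OS cells transduced with KCNH2 3.1 mutant virus (1.77 x 10^8 /mL, 4 h), plated overnight at 37 C, loaded 45 min with FluxOr dye plus Red40 quencher. Thallium flux rate constant from kinetic reads after stimulation buffer, normalised to controls.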
KB-V1 cytotox – KB-V1 MDR subline cytotoxicity | KB-V1 MDR cells viability, CellTiter-Glo, 72 h | Potency, µM (series often up to 46.1 µM), hits mostly cytotoxic | 400,000 compounds, 3.4% hits; further: nearly all actives have a fitted effect of over 60% in size
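In this primary screen, KB-V1 cells overexpressing P-gp are incubated with library compounds (lowest to highest concentration) for 72 h at 37 degrees C before a luminescent ATP viability read.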
KB-3-1 tox – kills parental KB-3-1 adenocarcinoma cells. KB-3-1 viability, CellTiter-Glo ATP luminescence, 72 h. 400,000 compounds, 1.4% hits. Potency, µM (top dose mostly 46.1 µM), actives largely listed as cytotoxic; further: nearly all actives have a fitted effect of over 60% in size
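72 h, 37 °C compound treatment of KB-3-1 parental cells; CellTiter-Glo added, 10 min, luminescence read. Data corrected against DMSO-only plates and normalized before curve fitting.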
hERG WT inh – inhibitors of human wildtype KCNH2 potassium channel | activity change, % at 1.84 µM | 340,000 compounds, 0.37% hits | U2OS, BacMam KCNH2, thallium flux FluxOr; active compounds read low | Q12809 | AID 720551;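 active means maximum activity change below -70%; inconclusive means maximum activity change between -70% and -50%; inactive means maximum activity change above -50%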
Target sequence (Q12809 whole entry, looked up): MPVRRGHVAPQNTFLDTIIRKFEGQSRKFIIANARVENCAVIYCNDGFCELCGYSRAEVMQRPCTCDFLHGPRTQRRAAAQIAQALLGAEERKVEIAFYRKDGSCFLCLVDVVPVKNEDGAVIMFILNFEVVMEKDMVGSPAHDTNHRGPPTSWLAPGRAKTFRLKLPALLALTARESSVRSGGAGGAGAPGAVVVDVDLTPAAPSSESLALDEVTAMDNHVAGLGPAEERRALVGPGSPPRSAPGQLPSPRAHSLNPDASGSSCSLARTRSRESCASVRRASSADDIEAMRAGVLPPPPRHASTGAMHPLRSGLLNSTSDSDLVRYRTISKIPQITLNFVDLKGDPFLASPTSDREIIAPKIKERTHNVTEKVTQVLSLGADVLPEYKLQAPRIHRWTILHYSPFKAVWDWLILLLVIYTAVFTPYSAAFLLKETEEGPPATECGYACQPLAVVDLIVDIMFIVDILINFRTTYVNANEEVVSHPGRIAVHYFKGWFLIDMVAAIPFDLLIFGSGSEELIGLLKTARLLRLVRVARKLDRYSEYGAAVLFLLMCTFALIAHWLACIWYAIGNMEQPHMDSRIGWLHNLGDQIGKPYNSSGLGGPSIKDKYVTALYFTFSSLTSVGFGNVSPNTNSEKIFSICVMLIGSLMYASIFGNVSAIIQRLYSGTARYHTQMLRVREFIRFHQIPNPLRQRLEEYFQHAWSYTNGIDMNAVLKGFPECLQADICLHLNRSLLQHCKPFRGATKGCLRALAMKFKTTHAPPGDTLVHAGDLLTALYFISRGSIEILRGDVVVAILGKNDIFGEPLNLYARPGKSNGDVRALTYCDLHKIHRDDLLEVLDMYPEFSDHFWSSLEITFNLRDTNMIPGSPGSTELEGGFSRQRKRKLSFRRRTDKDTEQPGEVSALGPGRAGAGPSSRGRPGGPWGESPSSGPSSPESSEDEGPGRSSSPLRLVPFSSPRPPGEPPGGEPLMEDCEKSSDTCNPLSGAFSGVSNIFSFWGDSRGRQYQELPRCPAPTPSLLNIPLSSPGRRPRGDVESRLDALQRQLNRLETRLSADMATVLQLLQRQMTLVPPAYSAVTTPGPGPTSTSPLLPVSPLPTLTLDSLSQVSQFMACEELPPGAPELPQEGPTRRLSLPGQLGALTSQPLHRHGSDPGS
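U2OS cells transduced with wild-type KCNH2 virus are loaded with FluxOr dye for 45 min, and thallium flux is measured in kinetic reads before and after stimulation buffer. Rate constants are normalized to DMSO controls.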
SW480 rereplic – induces DNA re-replication in SW480 colon adenocarcinoma cells | SW480 DNA re-replication, Hoechst DNA content imaging, 48 h | Potency, µM (titrated, usually from 46.1 µM), usual class: activators | 340,000 compounds, 1.8% hits | AID 624297; further: nearly all actives have a fitted effect of over 55% in size
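First, 250 cells per well were seeded. Next, compound or vehicle (23 nL) was pinned in, plates sat 48 hr at 37 C. Finally Hoechst was added for 40 min before fluorescence scanning.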
Each line names hits and unclear results; the compound was inactive in the other large screens. Unless noted, the call rests on the fitted dose curve; in most records, active means well fitted curve in the direction sought with a large enough effect; inconclusive means small, poorly fitted or top-dose-only effect, or another doubt; inactive means no such curve, though single readings can be large; an effect the other way counts as inactive or inconclusive.

COc1ccc2c(c1)[C@H]1[C@H](CO2)[C@H](c2ccccc2)[C@]2(C)C(=O)Nc3ccccc3C(=O)N12	MCF10A rereplic 29µM, KB-V1 cytotox inconclusive, KB-3-1 tox inconclusive, SW480 rereplic inconclusive (no result: KCNH2 3.1 inh, hERG WT inh)
Cn1ncc2c(N3CCC(Cc4ccccc4)CC3)ncnc21	KB-V1 cytotox 4.6µM, KB-3-1 tox inconclusive
CC(C)[C@H](N)c1cn([C@@H](CC(N)=O)C(=O)N2CCNCC2)nn1	KB-V1 cytotox inconclusive
COc1ccc(/C=N/Nc2nnc(Cc3ccccc3)c(=O)[nH]2)cc1	none
Cc1cccc(NS(=O)(=O)c2ccc(C(=O)N3CCN(c4ccccc4O)CC3)cc2)c1C	MCF10A rereplic 23µM, KB-V1 cytotox inconclusive, KB-3-1 tox inconclusive
CN(C)[C@H]1N(C(=O)c2ccc(Br)cc2)N=C2c3ccccc3S(=O)(=O)N21	KB-V1 cytotox 8.2µM
COc1ccc(NC(=O)COc2ccc(N(C)S(=O)(=O)c3ccc(C)cc3)cc2)cc1	KB-V1 cytotox inconclusive
O=C(Cn1cncn1)N/N=C/c1cc([N+](=O)[O-])ccc1O	hERG WT inh -104
Clc1ccc(Nc2ncnc3ccc(Br)cc23)cc1	MCF10A rereplic inconclusive, KB-V1 cytotox 10µM
O=C(NCCN1C(=O)S/C(=C\c2ccc(Cl)c(Cl)c2)C1=O)c1cnccn1	MCF10A rereplic inconclusive
O=C(CCC1CCCN(C(=O)c2ccc3c(c2)OCO3)C1)N1CCN(c2ccccn2)CC1 (stereo not given)	SW480 rereplic inconclusive
O=C(N/N=C/c1ccc2c(c1)OCO2)c1cccc2ccccc12	MCF10A rereplic 16µM, KB-V1 cytotox inconclusive, KB-3-1 tox inconclusive
CCNC(=S)NNC(=O)c1cc(-c2cccc(C)c2)nc2ccccc12	KB-V1 cytotox inconclusive, KB-3-1 tox inconclusive
c1ccc(C2=NNC(=NCc3ccc4c(c3)OCO4)SC2)cc1	KB-V1 cytotox 23µM
CN(Cc1ccccc1)C(=O)c1cc(-c2ccc(Br)cc2)on1	KB-V1 cytotox 15µM, KB-3-1 tox inconclusive
CCOC(=O)c1ccc(N2C(=O)c3n[nH]c(C)c3C2c2ccccn2)cc1 (stereo not given)	none
COc1ccccc1CN1CCC(CNC(=O)c2cnn(-c3ccc(Cl)cc3)c2C2CCN(C(=O)OC(C)(C)C)CC2)CC1	KB-V1 cytotox inconclusive, KB-3-1 tox 16µM (no result: MCF10A rereplic, KCNH2 3.1 inh, hERG WT inh, SW480 rereplic)
O=C(c1ccc2c(=O)n(Cc3ccco3)c(=S)[nH]c2c1)N1CCN(Cc2ccccc2)CC1	MCF10A rereplic inconclusive, KB-V1 cytotox 21µM, KB-3-1 tox inconclusive
O=C(CC(C(=O)O)c1ccc(Cl)cc1)c1ccccc1 (stereo not given)	none (no result: KCNH2 3.1 inh)
N#CCCn1cc(/C=N/O)c(-c2ccc(Cl)cc2)n1	none
CC(C(=O)NCC1CCCO1)N(C(=O)c1snc(C(N)=O)c1N)c1ccccc1 (stereo not given)	none
COc1ccc(C[C@@H]2CN3C(=NC[C@@H]3Cc3ccc(O)cc3)N2C[C@H](C)NC(=O)CCC2CCCCC2)cc1	hERG WT inh -89, SW480 rereplic inconclusive
CCOC(=O)C1CCCN(C(=O)C2CCN(S(=O)(=O)c3cccs3)CC2)C1 (stereo not given)	KB-3-1 tox 21µM
O=C(Nc1ccc(O)cc1)c1c(O)c2c([nH]c1=O)CCCC2	SW480 rereplic inconclusive
COc1ccc(NS(=O)(=O)c2cc(NC(=O)c3ccc(F)cc3)ccc2OC)cc1	KB-V1 cytotox inconclusive
CCc1ccccc1NC(=O)COCc1cc(-c2ccco2)on1	none (no result: MCF10A rereplic, KCNH2 3.1 inh, hERG WT inh, SW480 rereplic)
CCc1cc(C(N)=S)ccn1	none
c1ccc(Cn2nnc3c(Nc4ccc5c(c4)OCO5)nc(C4CC4)nc32)cc1	MCF10A rereplic 10µM
CN(C)c1ccc(C=O)cc1Cl	none (no result: MCF10A rereplic, KCNH2 3.1 inh, hERG WT inh, SW480 rereplic)
COc1cc2c(C(=O)N3CCN(c4ccc(C)cc4)C(C)C3)cn(CC(C)C)c(=O)c2cc1OC (stereo not given)	none (no result: MCF10A rereplic, KCNH2 3.1 inh, hERG WT inh, SW480 rereplic)
Cc1cccc(C)c1NC(=S)N(CCCN1CCCCC1)Cc1ccco1	KB-V1 cytotox inconclusive
COC(=O)c1cc(Cc2ccc(N)c(C(=O)OC)c2)ccc1N	KB-V1 cytotox 21µM, KB-3-1 tox inconclusive
C=CC(=O)Nc1cccc(N(C)c2ccnc(Nc3ccc(N4CCN(C)CC4)cc3)n2)c1	MCF10A rereplic 15µM, KB-3-1 tox inconclusive, SW480 rereplic inconclusive
CCN(C(=O)CCc1nc(-c2ccc(OC)cc2)no1)c1cc(OC)ccc1OC	KB-V1 cytotox 16µM, KB-3-1 tox inconclusive
CCN(CC)C(=O)c1[nH]cnc1C(=O)N[C@@H](Cc1ccccc1)C(=O)OCc1ccccc1	none
O=S(=O)(Nc1nccs1)c1ccc(NS(=O)(=O)c2c(F)cc(F)c(Cl)c2F)cc1	hERG WT inh -105
CCOC(=O)N1CCN(c2c(NCc3cccs3)c(=O)c2=O)CC1	MCF10A rereplic 18.4µM, KB-3-1 tox 6.51µM, SW480 rereplic inconclusive
CCOc1ccc(C(=O)N2CCN(CCc3ccccc3)CC2)cc1OCC	KCNH2 3.1 inh -90
Cc1ccc(S(=O)(=O)N2CCN(C(=O)c3ccc4nc[nH]c4c3)CC2)cc1	none
Cc1cc(C)nc(SCC(=O)Nc2ccccc2[N+](=O)[O-])n1	KB-V1 cytotox 23µM
COc1cccc(CC(=O)Nc2nc(-c3cc(OC)ccc3OC)cs2)c1	KB-V1 cytotox inconclusive
Cc1cc(=O)[nH]c(SCC(=O)c2ccc(C(C)C)cc2)n1	none
CC(C)N(C(=O)COc1ccc(Br)cc1Cl)C(C)C	KB-V1 cytotox 15µM
Cc1ccc(C)c2sc(N3CCN(C(=O)c4ccc([N+](=O)[O-])o4)CC3)nc12	MCF10A rereplic 9.2µM, KB-V1 cytotox inconclusive, KB-3-1 tox inconclusive, SW480 rereplic inconclusive
Fc1ccc(Sc2nc(-c3ccccc3)nnc2C(F)(F)F)cc1	MCF10A rereplic 3.7µM, KB-3-1 tox 16µM, SW480 rereplic inconclusive
N#Cc1sc2nc(-c3cccs3)cc(-c3ccc(F)cc3)c2c1N	MCF10A rereplic inconclusive, SW480 rereplic inconclusive
c1ccc(N2CC3CCc4ccccc4C3=N2)cc1 (stereo not given)	MCF10A rereplic 20.6µM, SW480 rereplic 7.31µM
CSc1ccc(/C=N/n2c(Cc3ccc(Br)cc3)n[nH]c2=S)cc1	SW480 rereplic inconclusive
O=S(=O)([N-]c1nc2ccccc2nc1-n1cc[n+](Cc2ccccc2)c1)c1ccc(Br)cc1	MCF10A rereplic 18µM, SW480 rereplic 18µM
O=C(Nc1cccc2cccnc12)c1ccc(Cl)cc1Cl	none
CC1CCN(c2ncnc3c2cnn3Cc2ccc(Cl)cc2)CC1	KB-V1 cytotox inconclusive
